PNC inhibitor = blocks assembly of the perinucleolar compartment; PC3M PTB-GFP, PNC prevalence imaging, 16 h; active compounds read low; activity change (PNC), negative = inhibition, % at 10 µM; 140,000 tested, 3.1% active; AID 2417;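 active = readout at or below -70, meaning at least 70% loss of cells showing the perinucleolar compartment, a nuclear body marking cancer cells; inconclusive = readout between -30 and a set limit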;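 also: plate controls were DMSO wells for no effect and camptothecin positive control wells for full effect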
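PC3M cells stably expressing PTB-GFP, 750–1000 cells/well, treated 16 h at 37 °C with compound (23 nl of library stock), in duplicate. After paraformaldehyde fixation and Hoechst stain, imaged at 20x; PNC prevalence scored by image analysis.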
ALDH1A1 inh = ALDH1A1 (human) enzyme inhibition | P00352 | Purified ALDH1A1, NADH fluorescence, propionaldehyde substrate | Potency, µM (series often up to 75.3 µM), inactives show at the top dose activity, negative = inhibition, actives largely listed as inhibitors | 220,000 tested, 7.3% active | AID 1030; active = well fitted inhibition curve with a large enough effect, not every such curve was filed as active; inconclusive = small, poorly fitted or top-dose-only effect, or another doubt; inactive = no such curve, though single readings can be large or run the other way;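 also: potency is read from the fitted curve at half-maximal effect; plate controls were no enzyme wells and a reference inhibitor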
CBFb RUNX1 block = CBF-beta/RUNX1 interaction disruption; Q01196+Q13951; AlphaScreen CBFb-His/RUNX1-biotin binding, biochemical; Potency, µM (titrated, usually from 59.8 µM), for the others: at the top dose activity, negative = inhibition, most hits filed as inhibitors; 230,000 tested, under 10 active; AID 1477; also: % of control where 0% means no effect
Target sequence (Q01196 whole entry, looked up): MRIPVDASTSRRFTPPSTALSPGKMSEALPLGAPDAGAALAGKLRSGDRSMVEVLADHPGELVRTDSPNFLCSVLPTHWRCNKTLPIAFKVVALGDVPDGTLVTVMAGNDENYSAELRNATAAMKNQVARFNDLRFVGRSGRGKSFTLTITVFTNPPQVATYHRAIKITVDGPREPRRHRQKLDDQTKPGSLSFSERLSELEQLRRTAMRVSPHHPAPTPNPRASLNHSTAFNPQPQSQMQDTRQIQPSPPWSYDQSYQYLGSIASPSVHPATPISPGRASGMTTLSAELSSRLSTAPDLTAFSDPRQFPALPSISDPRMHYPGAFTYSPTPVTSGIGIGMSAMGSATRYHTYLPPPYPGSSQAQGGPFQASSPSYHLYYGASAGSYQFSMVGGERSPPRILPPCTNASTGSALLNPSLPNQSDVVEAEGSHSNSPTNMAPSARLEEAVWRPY
Target sequence (Q13951 whole entry, looked up): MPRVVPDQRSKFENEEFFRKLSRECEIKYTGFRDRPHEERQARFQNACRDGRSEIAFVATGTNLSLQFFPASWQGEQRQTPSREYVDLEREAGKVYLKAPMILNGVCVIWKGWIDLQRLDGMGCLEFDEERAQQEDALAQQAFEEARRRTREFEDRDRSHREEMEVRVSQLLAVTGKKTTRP
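Proteins preincubated together for 20 min at RT before compound addition; 15 min later, nickel and streptavidin beads were added and left 90 min prior to AlphaScreen measurement.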
HTT cytoprotect = protects HTT-Q103 PC12 cells, measured by ATP | Potency, µM (titrated, usually from 56.4 µM), without a hit: cytoprotection (ATP increase), most hits filed as activators | PC12 HTT-Q103 induced, cytoprotection, ATP luminescence, 40 h | 230,000 tested, 0.14% active; also: potency is read from the fitted curve at half-maximal effect; % of control where 0% means no effect; nearly all actives have a fitted effect of over 45% in size
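Quantitative HTS on tebufenozide-induced (100 nM) PC12 cells expressing HTTQ103 exon 1–GFP; compounds tested as a concentration series; survival measured via cellular ATP.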
HPGD block = blocks human HPGD enzyme activity. 150,000 tested, 4.3% active. AID 894. Potency, µM, inactives show top-dose activity change, negative = inhibition, most hits filed as inhibitors. P15428. purified HPGD, NADH fluorescence kinetic, PGE2 substrate; active = well fitted inhibition curve with a large enough effect, not every such curve was filed as active; inconclusive = small, poorly fitted or top-dose-only effect, or another doubt; inactive = no such curve, though single readings can be large or run the other way; also: potency is read from the fitted curve at half-maximal effect; % is scaled to controls: 0 for no effect and ±100 for the full control effect
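20 nM HPGD preincubated 15 min at room temperature with compound in 50 mM Tris-HCl pH 8, 0.01% Tween 20. Started with 1 mM NAD+ and 30 uM prostaglandin E2; NADH fluorescence (360/450 nm) read 5 times over 30-s intervals, last minus first.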
HttQ103 aggreg = reduces HttQ103-GFP aggregates in PC12 cells; PC12 HttQ103-GFP aggregates, Acumen cytometry, 40 h; Potency, µM (series often up to 46.1 µM), inactives show top-dose activity change, negative = inhibition, usual class: inhibitors; 220,000 tested, 1.1% active; also: potency is read from the fitted curve at half-maximal effect; % is scaled to controls: 0 for no effect and ±100 for the full control effect; nearly all actives have a fitted effect of over 60% in size
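PC12 cells with ecdysone-inducible HTT exon1 Q103-GFP, induced by 100 nM tebufenozide, given compounds in a concentration series. GFP aggregates (1–25 um, 6 SD above background) counted in lysates by laser-scanning cytometry, 488 nm excitation.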
* hit, by the source's call; ? = inconclusive; · = not tested or not shown; [ ] = remark or other dose. Shown are actives, neighbours in structure and some others; about 11% of the full set was active somewhere. Unless noted, calls follow the shape of the dose curve; as a rule, active = well fitted curve in the direction sought with a large enough effect; inconclusive = small, poorly fitted or top-dose-only effect, or another doubt; inactive = no such curve, though single readings can be large; an effect the other way counts as inactive or inconclusive.

SMILES | PNC inhibitor | ALDH1A1 inh | CBFb RUNX1 block | HTT cytoprotect | HPGD block | HttQ103 aggreg
Cc1ccc(N2CC(O)(c3cccs3)[N+]3=C2CCCC3)cc1 (configuration not stated) | · | 6.6% | 7.8% | -49.1% | · | -12.7%
COc1ccc(C(=O)NC(=S)Nc2nnn(C)n2)cc1 | -8.4 | 11.2µM* | 2.9% | 3.5%[10 µM] | -29.6% | 8.1%
CCOC(=O)OCC1OC(c2ccccc2)C=CC1OC(=O)OCC (configuration not stated) | · | 7.0%[13.5 µM] | 4.1%[13.1 µM] | 2.7%[10 µM] | · | ·
COc1cc2c(cc1OC)CN(C(=O)c1ccc(Br)o1)CC2 | · | · | 0.8% | 11.2%[10 µM] | · | 4.3%[9.22 µM]
O=C1CC(N2CCCCCC2)C(=O)N1c1ccc2c(c1)OCO2 (configuration not stated) | 36.3 | 5.01µM* | 5.1% | -1.6%[0.074 µM] | -15.7% | -20.7%
NC(=NC1C2CC3CC(C2)CC1C3)Nc1ccc(I)cc1 (configuration not stated) | · | -6.2% | ? | -23.6% | -11.2% | ·
COC(=O)c1c(N2C(=O)[C@H]3[C@@H](C2=O)[C@]2(C(=O)Nc4ccc(C)cc42)N2CCC[C@@H]32)sc(C)c1C | · | 2.0% | -2.6% | 18.4% | · | 8.0%
CN(C)c1ccc(CN(C(=O)COc2ccccc2)C2CCS(=O)(=O)C2)cc1 (configuration not stated) | 24.5 | 3.98µM* | -10.6% | 0.2% | -22.0% | 5.1%
CC[n+]1c(/C=C(/C)SC)sc2ccccc21 | -18.3 | ? | 1.6% | -5.9%[10 µM] | · | -16.5%
COC(=O)c1cc(=O)[nH]c(SCc2cccc(C)c2)n1 | 78.3 | -1.5% | 11.4%[2.36 µM] | -26.7% | -24.1% | -4.8%
COC(=O)CSc1ncnc2c1cnn2Cc1ccccc1 | -1.3 | -5.2% | 2.5% | -5.6%[0.074 µM] | -19.5% | 16.4%
Cn1nnc(NC(=O)c2ccco2)n1 | 24.2 | 1.6% | 4.0% | -16.4% | -3.8% | 15.8%
CCSc1nnc(NC(=O)c2ccc(Br)s2)s1 | 26.2 | ? | 0.5% | -10.6% | ? | -23.6%
c1ccc2c(c1)Cn1nnnc1-2 | -15.8 | 6.5% | 4.3% | 7.9%[0.074 µM] | -17.2% | 9.0%
O=C(CCSc1ccccn1)c1ccccc1 | · | 0.251µM* | 29.5% | ? | · | -7.8%
CCOC(=O)c1cnc(N(C)C)nc1SC(=N)N | · | ? | · | -2.6%[10 µM] | -18.3% | ·
COc1cc(C(=O)OC2CC[C@]3(C)C4CCC5[C@]6(O)CC(O)[C@]7(O)C(CN8CC(C)CCC8[C@]7(C)O)[C@]6(O)C[C@@]53O[C@]24O)cc(OC)c1OC (some centres not stated) | · | 1.9% | · | · | -4.2% | ·
COC(=O)c1ccc(NC(=S)NC(=O)c2c(Cl)cnn2C)cc1 | 61.4 | 1.6% | -28.3% | 3.6%[10 µM] | -47.7% | -20.2%
Nc1c(C(=O)NCC2CCCO2)sc2nc3c(c(-c4ccco4)c12)CC/C3=C\c1ccco1 (configuration not stated) | ? | ? | · | -15.9%[10 µM] | 20µM* | 1.8%
CC(O)CNCCOc1ccccc1-c1ccccc1 (configuration not stated) | · | 11.2µM* | 4.7% | 14.0% | · | 12.3%
COc1ccccc1NC(=O)CSc1nc2ccccc2n1C(C)=O | 7.3 | -10.0% | 1.5% | -10.7% | 15.8µM* | -4.1%
CCOC(=O)Cc1csc(SCC(=O)Nc2sc3c(c2C(N)=O)CCC3)n1 | -3.5 | ? | ? | -24.4%[10 µM] | 17.8µM* | 12.4%
O=C1COc2ccc(-c3csc(NCCc4ccccc4)n3)cc2N1 | · | ? | -24.7% | -23.7% | · | -6.1%
CCOc1cc(C)c(Cl)cc1S(=O)(=O)NCc1ccc2c(c1)OCO2 | -113.4* | ? | 5.4% | 12.6%[0.074 µM] | -9.8% | -2.7%
CCOC(=O)c1c(C)c(C(=O)NCCCOC)c(C)n1C | 49.5 | 1.2% | 1.5% | -22.4%[10 µM] | ? | -13.3%
SMILES | PNC inhibitor | ALDH1A1 inh | CBFb RUNX1 block | HTT cytoprotect | HPGD block | HttQ103 aggreg
COC(=O)c1cccc(-c2ccc(C(c3c(C)[nH][nH]c3=O)c3c(C)[nH][nH]c3=O)o2)c1 | · | 6.31µM* | 4.4% | -19.5% | · | 5.3%
CS(=O)(=O)Nc1cccc(-c2nc(NCc3ccccc3)c3ccccc3n2)c1 | · | 25.1µM* | · | -5.5% | · | ·
COc1ccc(/C=N/NC(=O)CCN2CCN(c3ccccc3)CC2)c(OC)c1OC | -25.0 | 4.2% | 9.2% | -4.6%[10 µM] | -0.3% | -16.0%
CCCCNC(=O)c1onc(CSc2ccccc2CC)c1C(=O)O | -108.8* | 8.8% | 10.0% | 1.5% | -28.2% | ?
CC(C)(C)C(=O)NC(=S)Nc1sc2c(c1C(N)=O)CCC2 | · | 2µM* | -2.5% | -14.2%[10 µM] | · | 3.8%
CCOC(=O)Cc1csc(SCC(=O)NC2CCCC(C)C2C)n1 (configuration not stated) | ? | ? | -1.4% | -7.2%[10 µM] | 25.1µM* | 2.8%
C/C(=N\NC(=O)CSc1nc2ccccc2o1)c1ccc(O)cc1 | · | 23.8µM* | 4.3% | · | · | -13.9%
Cn1c(=O)oc2cc(S(=O)(=O)NCc3ccccn3)ccc21 | -24.3 | -3.4% | 3.6% | 3.2% | -1.6% | 4.6%
COc1ccccc1CNc1ncnc2ccc(-c3cccc(C#N)c3)cc12 | · | ? | · | -204.1% | · | ·
O=S(=O)(O)c1ccc(O)cc1 | · | · | · | -23.0% | · | 12.1%
Cc1cccc(NC(=O)CSc2nnc(-c3ccccc3C)o2)c1 | -2.7 | -2.4% | 11.2% | · | -6.7% | 0.0028µM*
CN(C)C(=O)c1ccc(NC(=O)c2cncc(Br)c2)cc1 | -100.0* | 5.9% | 0.6% | 19.9%[10 µM] | -25.0% | 15.8µM*
CCCCN(C)S(=O)(=O)c1ccc(C(=O)Nc2nnc(CSC)o2)cc1 | 8.8 | 6.2% | -8.3% | -66.3% | -13.7% | 8.91µM*

Assay outcomes (PubChem BioAssay)
